Reference: PubChem BioAssay (NCI)
Values joined by “and” are separate entries in the source; they are usually repeats but may differ in a detail not shown here. Equal entries are not always repeated. About 83,000 compounds went through this panel and 20% of them were active in at least one assay; those are over-represented in the sample as a whole.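 Percent growth is the endpoint: 0 to 100 indicates growth inhibition (40 means 60% inhibition), 0 means no net growth, and negative values indicate cell death.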 Active and inactive are the calls of the source. The calls were made as follows: active = growth percent below 10; inactive = the rest.

How the values were obtained:
Assay in all cases: NCI-60 one-dose screen, 48 h (100 = growth as untreated, 0 = no growth, -100 = all killed)
DU-145 prostate = tested on: DU-145 prostate
K-562 leukemia = tested on: K-562 leukemia
MALME-3M melanoma = tested on: MALME-3M melanoma
MDA-MB-231 breast = tested on: MDA-MB-231 breast
RXF 393 renal = tested on: RXF 393 renal
SF-268 CNS = tested on: SF-268 CNS
SF-295 CNS = tested on: SF-295 CNS
SF-539 CNS = tested on: SF-539 CNS
UACC-257 melanoma = tested on: UACC-257 melanoma
M14 melanoma = tested on: M14 melanoma
HCT-15 colon = tested on: HCT-15 colon
HT29 colon = tested on: HT29 colon
SNB-75 CNS = tested on: SNB-75 CNS
SNB-19 CNS = tested on: SNB-19 CNS
U251 CNS = tested on: U251 CNS
PC-3 prostate = tested on: PC-3 prostate
SK-MEL-5 melanoma = tested on: SK-MEL-5 melanoma
UACC-62 melanoma = tested on: UACC-62 melanoma
LOX IMVI melanoma = tested on: LOX IMVI melanoma
SK-MEL-28 melanoma = tested on: SK-MEL-28 melanoma

Measured: growth

OC(COc1cccc2ccccc12)CN1CCN(c2ccc(Cl)cc2)CC1 (configuration not stated)
inactive: DU-145 prostate; 10 µM unless noted 93.1% and 122% | K-562 leukemia; 10 µM unless noted 66.3% and 85% | MALME-3M melanoma; 10 µM unless noted 109% and 106% | MDA-MB-231 breast; 10 µM unless noted 83.6% and 112% | SF-268 CNS; 10 µM unless noted 91.1% and 103% | SF-295 CNS; 10 µM unless noted 70.2% and 83.2% | SF-539 CNS; 10 µM unless noted 91.3% and 102% | UACC-257 melanoma; 10 µM unless noted 114% and 95.9% | M14 melanoma; 10 µM unless noted 90.9% and 100% | HCT-15 colon; 10 µM unless noted 87.4% and 101% | HT29 colon; 10 µM unless noted 82.9% and 88.9% | SNB-75 CNS; 10 µM unless noted 73.7% and 88% | SNB-19 CNS; 10 µM unless noted 87.6% and 90.2% | U251 CNS; 10 µM unless noted 69.9% and 108% | PC-3 prostate; 10 µM unless noted 88.4% | SK-MEL-5 melanoma; 10 µM unless noted 87.6% and 102% | UACC-62 melanoma; 10 µM unless noted 98% and 85% | LOX IMVI melanoma; 10 µM unless noted 86.3% and 82.2% | SK-MEL-28 melanoma; 10 µM unless noted 107% and 114%
-3.89% (active) and 94.8% (inactive): RXF 393 renal; 10 µM unless noted

CC1(C)OB(c2ccc(Cn3cc(F)c(=O)[nH]c3=O)cc2)OC1(C)C
inactive: DU-145 prostate; 10 µM 113% | DU-145 prostate; 50 µM 84% | K-562 leukemia; 10 µM 110% | K-562 leukemia; 50 µM 29.7% | MALME-3M melanoma; 10 µM 97.2% | MALME-3M melanoma; 50 µM 44.7% | MDA-MB-231 breast; 10 µM 124% | MDA-MB-231 breast; 50 µM 86.1% | RXF 393 renal; 10 µM 99.7% | RXF 393 renal; 50 µM 59.9% | SF-268 CNS; 10 µM 94.7% | SF-268 CNS; 50 µM 68.7% | SF-295 CNS; 10 µM 102% | SF-295 CNS; 50 µM 85.5% | SF-539 CNS; 10 µM 101% | SF-539 CNS; 50 µM 61.4% | UACC-257 melanoma; 10 µM 103% | UACC-257 melanoma; 50 µM 67.3% | M14 melanoma; 10 µM 103% | M14 melanoma; 50 µM 44.9% | HCT-15 colon; 10 µM 101% | HCT-15 colon; 50 µM 68.1% | HT29 colon; 10 µM 112% | HT29 colon; 50 µM 24.3% | SNB-75 CNS; 10 µM 103% | SNB-75 CNS; 50 µM 38.3% | SNB-19 CNS; 10 µM 103% | SNB-19 CNS; 50 µM 70.6% | U251 CNS; 10 µM 105% | U251 CNS; 50 µM 82.6% | PC-3 prostate; 10 µM 101% | PC-3 prostate; 50 µM 55.4% | SK-MEL-5 melanoma; 10 µM 98.4% | SK-MEL-5 melanoma; 50 µM 38.8% | UACC-62 melanoma; 10 µM 89.8% | UACC-62 melanoma; 50 µM 29.1% | LOX IMVI melanoma; 10 µM 98.2% | LOX IMVI melanoma; 50 µM 52.6% | SK-MEL-28 melanoma; 10 µM unless noted 99.4%

Cc1[nH]c(-c2nc3ccccc3[nH]2)c(C)c1C(=O)NC(C)C1CCCCC1 (configuration not stated)
inactive: DU-145 prostate; 10 µM 98.8% | K-562 leukemia; 10 µM 68.7% | MALME-3M melanoma; 10 µM 82.1% | MDA-MB-231 breast; 10 µM 70.3% | RXF 393 renal; 10 µM 77.2% | SF-268 CNS; 10 µM 94.9% | SF-295 CNS; 10 µM 101% | SF-539 CNS; 10 µM 89.4% | UACC-257 melanoma; 10 µM 87% | HCT-15 colon; 10 µM 69% | HT29 colon; 10 µM 94.8% | U251 CNS; 10 µM 96.7% | PC-3 prostate; 10 µM 78.5% | SK-MEL-5 melanoma; 10 µM 80.2% | UACC-62 melanoma; 10 µM 78.1% | LOX IMVI melanoma; 10 µM unless noted 84.7% | SK-MEL-28 melanoma; 10 µM 89.2%
active: DU-145 prostate; 100 µM -96.3% | K-562 leukemia; 100 µM -24.3% | MALME-3M melanoma; 100 µM -72.6% | MDA-MB-231 breast; 100 µM -70.8% | RXF 393 renal; 100 µM -92% | SF-268 CNS; 100 µM -71.4% | SF-295 CNS; 100 µM -88.8% | SF-539 CNS; 100 µM -97.7% | UACC-257 melanoma; 100 µM -64.6% | HCT-15 colon; 100 µM -80.6% | HT29 colon; 100 µM -38.4% | U251 CNS; 100 µM -64.5% | PC-3 prostate; 100 µM -58.3% | SK-MEL-5 melanoma; 100 µM -99.6% | UACC-62 melanoma; 100 µM -96.5% | SK-MEL-28 melanoma; 100 µM -94.9%

Nc1ccccc1Nc1ccccc1
inactive: DU-145 prostate; 10 µM unless noted 100% and 93.4% | K-562 leukemia; 10 µM unless noted 67.8% and 85.5% | MALME-3M melanoma; 10 µM unless noted 117% and 136% | MDA-MB-231 breast; 10 µM unless noted 82.1% and 71.7% | RXF 393 renal; 10 µM unless noted 122% and 129% | SF-268 CNS; 10 µM unless noted 90.4% and 77.8% | SF-295 CNS; 10 µM unless noted 98.4% | SF-539 CNS; 10 µM unless noted 94.8% and 78.5% | UACC-257 melanoma; 10 µM unless noted 86.1% and 115% | M14 melanoma; 10 µM unless noted 106% and 102% | HCT-15 colon; 10 µM unless noted 86.8% and 83.1% | HT29 colon; 10 µM unless noted 118% and 97.4% | SNB-75 CNS; 10 µM unless noted 106% and 90.7% | SNB-19 CNS; 10 µM unless noted 97.9% and 105% | U251 CNS; 10 µM unless noted 89.3% and 86.7% | PC-3 prostate; 10 µM unless noted 87.6% and 91.7% | SK-MEL-5 melanoma; 10 µM unless noted 89.5% and 94.7% | UACC-62 melanoma; 10 µM unless noted 98.8% and 99.3% | LOX IMVI melanoma; 10 µM unless noted 85.1% and 87% | SK-MEL-28 melanoma; 10 µM unless noted 109% and 101%

Cc1ccc(NCSc2ccc(Cl)cc2)cc1
inactive: DU-145 prostate; 10 µM unless noted 93.2% and 95.4% | K-562 leukemia; 10 µM unless noted 74.1% and 80.2% | MALME-3M melanoma; 10 µM unless noted 115% and 92.6% | MDA-MB-231 breast; 10 µM unless noted 58.7% and 59.7% | RXF 393 renal; 10 µM unless noted 100% and 111% | SF-268 CNS; 10 µM unless noted 63.9% and 57.2% | SF-295 CNS; 10 µM unless noted 85.8% | SF-539 CNS; 10 µM unless noted 65% and 69.6% | UACC-257 melanoma; 10 µM unless noted 70.7% and 86.5% | M14 melanoma; 10 µM unless noted 76% and 89% | HCT-15 colon; 10 µM unless noted 77.1% and 90.7% | HT29 colon; 10 µM unless noted 79.4% and 75.7% | SNB-75 CNS; 10 µM unless noted 86% and 91.7% | SNB-19 CNS; 10 µM unless noted 89.3% and 90% | U251 CNS; 10 µM unless noted 71.4% and 79.1% | PC-3 prostate; 10 µM unless noted 66.8% and 62.3% | SK-MEL-5 melanoma; 10 µM unless noted 86.5% and 102% | UACC-62 melanoma; 10 µM unless noted 82.3% and 85% | LOX IMVI melanoma; 10 µM unless noted 88.6% and 95.2% | SK-MEL-28 melanoma; 10 µM unless noted 86.9% and 94.3%

CN(C)CCC(=O)c1ccc(Cl)cc1
inactive: DU-145 prostate; 10 µM unless noted 112% and 133% | K-562 leukemia; 10 µM unless noted 110% and 91.3% | MALME-3M melanoma; 10 µM unless noted 106% and 122% | MDA-MB-231 breast; 10 µM unless noted 105% and 107% | RXF 393 renal; 10 µM unless noted 110% and 121% | SF-268 CNS; 10 µM unless noted 105% and 107% | SF-295 CNS; 10 µM unless noted 117% and 126% | SF-539 CNS; 10 µM unless noted 106% | UACC-257 melanoma; 10 µM unless noted 103% and 104% | M14 melanoma; 10 µM unless noted 98.6% and 109% | HCT-15 colon; 10 µM unless noted 111% and 116% | HT29 colon; 10 µM unless noted 106% and 100% | SNB-75 CNS; 10 µM unless noted 78.6% and 114% | SNB-19 CNS; 10 µM unless noted 95% and 109% | U251 CNS; 10 µM unless noted 113% and 111% | PC-3 prostate; 10 µM unless noted 92.5% and 103% | SK-MEL-5 melanoma; 10 µM unless noted 103% and 112% | UACC-62 melanoma; 10 µM unless noted 98.5% and 101% | LOX IMVI melanoma; 10 µM unless noted 113% and 92.2% | SK-MEL-28 melanoma; 10 µM unless noted 107% and 115%

O=[N+]([O-])c1ccc(-n2[nH]nnc2=S)cc1
inactive: DU-145 prostate; 10 µM unless noted 112% | K-562 leukemia; 10 µM unless noted 102% | MALME-3M melanoma; 10 µM unless noted 89.2% | MDA-MB-231 breast; 10 µM unless noted 93.6% | RXF 393 renal; 10 µM unless noted 166% | SF-268 CNS; 10 µM unless noted 98.3% | SF-295 CNS; 10 µM unless noted 95.2% | SF-539 CNS; 10 µM unless noted 104% | UACC-257 melanoma; 10 µM unless noted 113% | M14 melanoma; 10 µM unless noted 109% | HCT-15 colon; 10 µM unless noted 97.5% | HT29 colon; 10 µM unless noted 99.2% | SNB-75 CNS; 10 µM unless noted 89.1% | SNB-19 CNS; 10 µM unless noted 98.1% | U251 CNS; 10 µM unless noted 108% | PC-3 prostate; 10 µM unless noted 92% | SK-MEL-5 melanoma; 10 µM unless noted 122% | UACC-62 melanoma; 10 µM unless noted 94.6% | LOX IMVI melanoma; 10 µM unless noted 94.4% | SK-MEL-28 melanoma; 10 µM unless noted 106%

Cc1cc(N=Nc2ccc(C)c(N=Nc3cc(C)c(N)cc3N)c2)c(N)cc1N
inactive: DU-145 prostate; 10 µM unless noted 107% and 90.9% | K-562 leukemia; 10 µM unless noted 75.9% and 34.5% | MALME-3M melanoma; 10 µM unless noted 89.3% and 98.5% | MDA-MB-231 breast; 10 µM unless noted 68.6% and 73.3% | RXF 393 renal; 10 µM unless noted 91.1% and 89.1% | SF-268 CNS; 10 µM unless noted 98.9% and 80.7% | SF-295 CNS; 10 µM unless noted 98.6% and 66% | SF-539 CNS; 10 µM unless noted 87.9% and 99.8% | UACC-257 melanoma; 10 µM unless noted 91.4% and 89.9% | M14 melanoma; 10 µM unless noted 90.8% and 65.4% | HCT-15 colon; 10 µM unless noted 95.9% and 44.3% | HT29 colon; 10 µM unless noted 92.8% and 40.8% | SNB-75 CNS; 10 µM unless noted 78% and 72.7% | SNB-19 CNS; 10 µM unless noted 97.7% and 91.2% | U251 CNS; 10 µM unless noted 97% and 86.7% | PC-3 prostate; 10 µM unless noted 64.6% | SK-MEL-5 melanoma; 10 µM unless noted 100% and 78.7% | UACC-62 melanoma; 10 µM unless noted 91.7% and 93.9% | LOX IMVI melanoma; 10 µM unless noted 90.8% and 82.6% | SK-MEL-28 melanoma; 10 µM unless noted 98.9% and 88.4%
